From PubChem BioAssay
Activity calls are given as the source filed them.

Assays:
Albumin (Bos taurus) = Albumin (Bos taurus) (UniProt P02769); test: compounds binding labelled BSA control protein – biochemical, small-molecule microarray, Alexa647 label, 635/667 nm fluorescence, artefact control for SMM control protein annotation, profiling panel (AID 1118); settings: BSA-A647 binding, fluorescence 635 nm, higher = more signal;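 note: score merges 667 nm emission intensity and signal-to-noise per printed compound spot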
[1] = probe aXIP binding to arrayed compounds – biochemical, NeuroSMM set, 635/667 nm fluorescence, primary screen (AID 1119); settings: small-molecule microarray, higher = more signal, called active from +8 up or from −8 down;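 note: probe is the protein aXip251-270 applied at 1 µg/mL to compound-printed slides; binding of probe to printed compounds measured as 667 nm fluorescence plus signal to noise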
[2] = probe aNOTCH3 binding on compound microarray – biochemical, small-molecule microarray, 635/667 nm fluorescence, primary screen (AID 1120); settings: higher = more signal;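 note: probe is a biotin-tagged antibody raised against NOTCH3 rather than NOTCH3 protein; score merges spot fluorescence near 667 nm with spot signal to noise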
[3] = probe aNOTCH2 binding on compound microarray – biochemical, small-molecule microarray, 635/667 nm fluorescence, primary screen (AID 1121); settings: higher = more signal;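 note: score merges feature fluorescence read at 667 nm with its signal to noise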
[4] = molecular target: Carbonic anhydrase 2 (Homo sapiens) (UniProt P00918); test: compounds binding carbonic anhydrase 2 – biochemical, small-molecule microarray, Alexa647-labelled CAII, profiling panel (AID 1122); settings: CAII-A647 binding fluorescence, higher = more signal
[5] = COS7 lysate on small-molecule microarray, probe aHis, 635 nm (AID 1123); settings: COS7 cell lysate, fluorescence, higher = more signal;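 note: z-score combines 667nm fluorescence intensity with signal-to-noise per printed compound spot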
[6] = probe aLAP1 signal on lysate-treated microarray – cell lysate, small-molecule microarray, COS7 lysate, primary screen (AID 1124); settings: probe aLAP1, fluorescence, higher = more signal;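 note: lysate comes from COS7 cells expressing LAP1 and is applied at 0.3 µg/mL; score merges spot fluorescence near 667 nm with signal-to-noise over triplicate slides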
Sam68 (KHDRBS1) = test: compounds binding KHDRBS1 protein – biochemical, small-molecule microarray, 635 nm fluorescence, primary screen (AID 1125); settings: higher = more signal;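 note: score merges 667 nm channel intensity with signal to noise over triplicate slides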
[7] = test system: Chordin-like protein 2 (CHRDL2); test: compounds binding chordin-like 2 – biochemical, small-molecule microarray, 635 nm fluorescence, primary screen (AID 1126); settings: fluorescence 635 nm, higher = more signal;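 note: printed compound slides probed with Chrdl2 protein at 4 µg/mL for 1 h at 4 C; score merges 667 nm emission intensity with signal to noise over three replicate slides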
[8] = molecular target: Concanavalin-A (Canavalia ensiformis) (UniProt P02866); test: compounds binding concanavalin A lectin – biochemical, small-molecule microarray, Alexa647 label, 635 nm, artefact control for SMM control protein annotation, primary screen (AID 1127); settings: ConA-A647 binding fluorescence, higher = more signal;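 note: z combines 667 nm emission intensity with signal-to-noise across three replicate slides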
[9] = compounds binding Alexa647 anti-His antibody – biochemical, small-molecule microarray, 635 nm fluorescence, artefact control for SMM control protein annotation, primary screen (AID 1128); settings: higher = more signal;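 note: score merges feature fluorescence with signal-to-noise for each printed compound spot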
[10] = test system: Human papillomavirus type 1a E7 protein (residues 1-88); test: HPV1a E7 small-molecule binders, primary screen, biochemical, small-molecule microarray, residues 1-88, 635 nm (AID 1129); settings: small-molecule microarray binding, fluorescence 635 nm; higher = more signal
[11] = molecular target: Focal adhesion kinase 1 (Homo sapiens) (UniProt Q05397); test: PTK2 protein binding on printed compound slides – biochemical, small-molecule microarray, 635/667 nm fluorescence, BSA, DTT, primary screen (AID 1130); settings: 635 nm fluorescence, higher = more signal;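 note: composite of spot emission at 667 nm and signal to noise over triplicate slides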
[12] = test system: Fibrinogen (Alexa647-labelled); test: Alexa647-fibrinogen binding to printed small molecules – biochemical, small-molecule microarray, 635/667 nm fluorescence, artefact control for SMM control-protein annotation, profiling panel (AID 1131); settings: fibrinogen-A647 binding fluorescence, higher = more signal;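 note: z-score merges 667 nm fluorescence with per-spot signal-to-noise over triplicate slides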
[13] = molecular target: Follistatin (Homo sapiens) (UniProt P19883); test: FST protein binding to printed compounds – biochemical, small-molecule microarray, 635/667 nm fluorescence, primary screen (AID 1132); settings: 635 nm fluorescence, higher = more signal
[14] = molecular target: Fibroblast growth factor 2 (Homo sapiens) (UniProt P09038); test: basic fibroblast growth factor binding to printed compounds – biochemical, small-molecule microarray, 635/667 nm fluorescence, primary screen (AID 1133); settings: FGF2, fluorescence 635/667, higher = more signal
[15] = JC-1 mitochondrial potential readout, lung cancer cells – cell-based, A549, JC-1 fluorescence, basal, 24 h, 100 nL, profiling panel (AID 1138); settings: higher = more signal;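 note: A549 lung adenocarcinoma cells under basal conditions with no added stimulus; test concentration not given here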
Lefty1 = Lefty1 protein binding to printed compounds – biochemical, small-molecule microarray, 635/667 nm fluorescence, primary screen (AID 1139); settings: fluorescence 635/667, higher = more signal
[16] = test system: wheat germ agglutinin (Triticum aestivum), Alexa647-labelled; test: Alexa647-WGA lectin binding to printed small molecules – biochemical, small-molecule microarray, 635/667 nm fluorescence, artefact control for SMM control-protein annotation, profiling panel (AID 1140); settings: WGA-A647 binding, 635 nm fluorescence, higher = more signal;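 note: score merges 667 nm feature emission with signal to noise over triplicate slides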
[17] = molecular target: Luciferin 4-monooxygenase (Photinus pyralis) (UniProt P08659); test: inhibition of purified Photinus pyralis luciferase – biochemical, luminescence, purified enzyme, 2006 set, primary screen (AID 1141); settings: purified firefly luciferase, SteadyGlo luminescence, 30 min; higher = more signal, called active from +8 up or from −8 down;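 note: cell-free assay with purified firefly luciferase at 100 ng per well in PBS; test concentration not given here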
Chain of Luciferin 4-monooxygenase (Photinus pyralis) (P08659 whole entry, looked up): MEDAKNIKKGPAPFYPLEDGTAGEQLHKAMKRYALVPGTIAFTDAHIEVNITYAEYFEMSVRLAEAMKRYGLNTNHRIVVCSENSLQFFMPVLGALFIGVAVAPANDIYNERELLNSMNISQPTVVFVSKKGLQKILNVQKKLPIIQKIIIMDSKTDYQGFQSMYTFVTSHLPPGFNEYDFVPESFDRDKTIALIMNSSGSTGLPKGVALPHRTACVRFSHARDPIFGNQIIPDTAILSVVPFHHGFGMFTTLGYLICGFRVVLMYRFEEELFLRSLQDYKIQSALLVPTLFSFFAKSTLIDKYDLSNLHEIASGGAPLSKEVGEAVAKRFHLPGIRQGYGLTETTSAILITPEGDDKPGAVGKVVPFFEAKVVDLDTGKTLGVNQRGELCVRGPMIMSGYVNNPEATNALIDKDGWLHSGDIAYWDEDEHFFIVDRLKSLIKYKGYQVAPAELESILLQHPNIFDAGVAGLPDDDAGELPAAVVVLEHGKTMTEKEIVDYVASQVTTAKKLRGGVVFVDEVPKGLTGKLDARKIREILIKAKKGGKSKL

Chain of Albumin (Bos taurus) (P02769 whole entry, looked up): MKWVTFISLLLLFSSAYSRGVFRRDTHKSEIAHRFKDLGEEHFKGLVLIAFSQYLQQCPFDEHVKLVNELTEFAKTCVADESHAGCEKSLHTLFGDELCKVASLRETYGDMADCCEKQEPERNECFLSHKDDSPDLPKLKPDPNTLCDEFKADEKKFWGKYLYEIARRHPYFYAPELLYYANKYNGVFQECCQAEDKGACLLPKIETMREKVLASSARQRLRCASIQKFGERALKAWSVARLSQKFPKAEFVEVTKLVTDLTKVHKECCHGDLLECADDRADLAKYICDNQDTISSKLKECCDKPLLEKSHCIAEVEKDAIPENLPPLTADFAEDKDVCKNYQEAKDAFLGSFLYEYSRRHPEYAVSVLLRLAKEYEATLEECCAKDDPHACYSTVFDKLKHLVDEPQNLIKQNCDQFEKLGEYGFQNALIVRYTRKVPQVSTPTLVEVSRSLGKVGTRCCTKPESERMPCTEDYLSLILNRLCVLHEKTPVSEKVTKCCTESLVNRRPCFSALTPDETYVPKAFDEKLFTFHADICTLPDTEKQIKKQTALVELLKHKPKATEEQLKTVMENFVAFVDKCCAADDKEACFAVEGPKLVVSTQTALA
Chain of Concanavalin-A (Canavalia ensiformis) (P02866 whole entry, looked up): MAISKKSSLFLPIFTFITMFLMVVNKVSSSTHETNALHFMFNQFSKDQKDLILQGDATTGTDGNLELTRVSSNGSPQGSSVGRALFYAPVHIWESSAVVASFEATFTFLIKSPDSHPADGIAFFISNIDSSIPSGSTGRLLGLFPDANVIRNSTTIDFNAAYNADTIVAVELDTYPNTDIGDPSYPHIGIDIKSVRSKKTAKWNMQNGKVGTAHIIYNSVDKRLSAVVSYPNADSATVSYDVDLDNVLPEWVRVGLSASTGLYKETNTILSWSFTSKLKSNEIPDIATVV
Chain of Follistatin (Homo sapiens) (P19883 whole entry, looked up): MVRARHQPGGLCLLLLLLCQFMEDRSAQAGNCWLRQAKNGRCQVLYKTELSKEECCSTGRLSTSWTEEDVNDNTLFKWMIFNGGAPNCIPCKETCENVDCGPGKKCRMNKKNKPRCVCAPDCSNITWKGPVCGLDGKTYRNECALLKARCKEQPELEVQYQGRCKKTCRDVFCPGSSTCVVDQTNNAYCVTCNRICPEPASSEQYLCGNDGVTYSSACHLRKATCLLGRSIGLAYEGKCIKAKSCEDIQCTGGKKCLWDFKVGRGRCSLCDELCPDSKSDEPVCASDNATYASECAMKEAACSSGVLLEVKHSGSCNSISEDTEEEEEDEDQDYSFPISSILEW
Chain of Focal adhesion kinase 1 (Homo sapiens) (Q05397 whole entry, looked up): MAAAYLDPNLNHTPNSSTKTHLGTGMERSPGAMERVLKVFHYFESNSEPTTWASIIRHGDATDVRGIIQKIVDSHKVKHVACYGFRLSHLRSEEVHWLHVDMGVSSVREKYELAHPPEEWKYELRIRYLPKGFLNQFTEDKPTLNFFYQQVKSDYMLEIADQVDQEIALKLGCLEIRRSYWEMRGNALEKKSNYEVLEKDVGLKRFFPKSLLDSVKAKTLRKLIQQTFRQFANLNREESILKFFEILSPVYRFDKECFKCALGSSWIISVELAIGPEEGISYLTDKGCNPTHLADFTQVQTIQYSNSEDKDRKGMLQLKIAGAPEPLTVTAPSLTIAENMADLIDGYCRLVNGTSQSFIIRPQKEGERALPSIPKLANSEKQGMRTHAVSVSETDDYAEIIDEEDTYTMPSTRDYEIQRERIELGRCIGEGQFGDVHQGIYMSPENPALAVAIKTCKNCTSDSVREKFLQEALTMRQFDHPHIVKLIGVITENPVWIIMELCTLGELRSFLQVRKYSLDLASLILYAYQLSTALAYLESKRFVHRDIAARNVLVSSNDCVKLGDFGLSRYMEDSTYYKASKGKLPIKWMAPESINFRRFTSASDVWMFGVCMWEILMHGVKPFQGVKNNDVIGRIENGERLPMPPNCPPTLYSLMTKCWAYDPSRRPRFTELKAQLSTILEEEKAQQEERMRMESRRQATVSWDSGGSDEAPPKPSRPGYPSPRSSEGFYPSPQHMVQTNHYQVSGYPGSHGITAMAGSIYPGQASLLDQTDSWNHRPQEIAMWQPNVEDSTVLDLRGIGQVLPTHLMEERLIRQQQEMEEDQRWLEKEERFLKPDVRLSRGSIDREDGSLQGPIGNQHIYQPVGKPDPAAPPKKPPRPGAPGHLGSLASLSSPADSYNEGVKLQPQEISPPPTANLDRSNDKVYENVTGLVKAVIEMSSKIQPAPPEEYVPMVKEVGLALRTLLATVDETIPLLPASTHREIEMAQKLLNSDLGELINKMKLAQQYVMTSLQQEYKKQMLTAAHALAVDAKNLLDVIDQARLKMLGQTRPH
Chain of Fibroblast growth factor 2 (Homo sapiens) (P09038 whole entry, looked up): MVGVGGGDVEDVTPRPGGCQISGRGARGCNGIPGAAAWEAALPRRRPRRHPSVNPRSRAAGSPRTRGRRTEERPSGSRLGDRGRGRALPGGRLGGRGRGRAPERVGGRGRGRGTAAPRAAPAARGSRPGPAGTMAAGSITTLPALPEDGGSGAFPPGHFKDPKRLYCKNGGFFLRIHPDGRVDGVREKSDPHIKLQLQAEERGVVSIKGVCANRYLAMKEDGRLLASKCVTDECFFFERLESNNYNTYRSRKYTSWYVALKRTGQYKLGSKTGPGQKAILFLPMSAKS

For `COC(=O)CC=C[C@@H](C)[C@@H](C=NOC[C@H]1O[C@H](c2ccccc2)C=C[C@@H]1Oc1ccc(OC)cc1)OC`, the composite z-score (Albumin (Bos taurus)) was 0.479, the composite Z-score [1] was -0.0708 (inactive) and the composite z-score [2] was -0.23. It also gave a composite z-score [3] of -0.131, a composite z-score [4] of -0.223 and a composite z-score [5] of -0.3. The composite z-score [6] was -0.0842, the composite z-score (Sam68 (KHDRBS1)) was -0.379 and the composite z-score [7] was 0.303. The composite z-score [8] was -0.766, the composite z-score [9] was 0.162 and the composite z-score [10] was -0.499. The composite z-score [11] was -0.103, the composite z-score [12] was -0.313 and the composite z-score [13] was 0.22. It also gave a composite z-score [14] of -0.435, a z-score [15] of 0.0691 and a composite z-score (Lefty1) of -0.0398. The composite z-score [16] was -0.0524 and the z-score [17] was 0.4 (inactive).

With `CCOC(=O)C1=NO[C@]2(C=C(Br)C3(OCCCO3)[C@H]3O[C@H]32)C1` the composite z-score (Albumin (Bos taurus)) was 0.653, the composite Z-score [1] was -0.455 (inactive) and the composite z-score [2] was -0.239. For the same molecule, the composite z-score [3] was -0.0907, the composite z-score [4] was 0.114 and the composite z-score [5] was -0.263. It also gave a composite z-score [6] of -0.157, a composite z-score (Sam68 (KHDRBS1)) of -0.638 and a composite z-score [7] of -0.31. For the same molecule, the composite z-score [8] was -0.586, the composite z-score [9] was -0.765 and the composite z-score [10] was -0.57. For the same molecule, the composite z-score [11] was -0.428, the composite z-score [12] was 0.185 and the composite z-score [13] was -0.599. It also gave a composite z-score [14] of -0.285, a z-score [15] of -0.242 and a composite z-score (Lefty1) of -0.168. For the same molecule, the composite z-score [16] was 0.513 and the z-score [17] was 0.163 (inactive).

For `C[C@H]1CC[C@H]2C(=O)O[C@H](COc3ccc(C(C)(C)C)cc3)CN2[C@@H]1c1ccc(Br)cc1`, the composite z-score (Albumin (Bos taurus)) was 0.513, the composite Z-score [1] was 1.48 (inactive) and the composite z-score [2] was -0.0435. The composite z-score [3] was -0.123, the composite z-score [4] was -0.232 and the composite z-score [5] was 0.263. The composite z-score [6] was 0.253, the composite z-score (Sam68 (KHDRBS1)) was 0.421 and the composite z-score [7] was -0.0816. It also gave a composite z-score [8] of 1.09, a composite z-score [9] of 2.63 and a composite z-score [10] of 0.243. It also gave a composite z-score [11] of 0.189, a composite z-score [12] of 0.503 and a composite z-score [13] of 0.0469. For the same molecule, the composite z-score [14] was -0.101, the z-score [15] was 0.972 and the composite z-score (Lefty1) was 0.395. The composite z-score [16] was 0.034 and the z-score [17] was -1.73 (inactive).

For `COc1cccc([C@H]2Oc3ccc(OC)cc3C(=NOC[C@@H](C)[C@H](OCc3ccccc3)C(C)C)[C@@H]2O)c1`, the composite z-score (Albumin (Bos taurus)) was 0.422, the composite Z-score [1] was 0.237 (inactive) and the composite z-score [2] was -0.162. For the same molecule, the composite z-score [3] was -0.0512, the composite z-score [4] was 0.689 and the composite z-score [5] was 0.923. The composite z-score [6] was 1.37, the composite z-score (Sam68 (KHDRBS1)) was 0.413 and the composite z-score [7] was -0.269. For the same molecule, the composite z-score [8] was 0.0788, the composite z-score [9] was 1.78 and the composite z-score [10] was 0.321. For the same molecule, the composite z-score [11] was 0.0885, the composite z-score [12] was 0.069 and the composite z-score [13] was 0.232. The composite z-score [14] was 0.0521, the z-score [15] was -0.789 and the composite z-score (Lefty1) was 0.709. For the same molecule, the composite z-score [16] was 0.872 and the z-score [17] was -0.0981 (inactive).

For `COc1ccc(COC(=O)NN=C2C[C@@H](O)[C@@H](O)[C@@H]3[C@@H]4C(=O)N(c5ccc(F)cc5F)C(=O)[C@@H]4CC[C@H]23)cc1`, the composite z-score (Albumin (Bos taurus)) was 0.446, the composite Z-score [1] was 3.84 (inactive) and the composite z-score [2] was 0.0961. The composite z-score [3] was -0.157, the composite z-score [4] was -0.0507 and the composite z-score [5] was -0.181. The composite z-score [6] was 0.0054, the composite z-score (Sam68 (KHDRBS1)) was -0.169 and the composite z-score [7] was -0.293. The composite z-score [8] was 0.0493, the composite z-score [9] was 0.524 and the composite z-score [10] was -0.199. The composite z-score [11] was 0.168, the composite z-score [12] was 0.89 and the composite z-score [13] was -0.469. For the same molecule, the composite z-score [14] was 0.0314, the z-score [15] was -0.654 and the composite z-score (Lefty1) was -0.773. For the same molecule, the composite z-score [16] was 0.4 and the z-score [17] was 0.732 (inactive).
